# Laboratory results taken from PubChem BioAssay AID1159580 (chemical genetic matrix, 2015).
# “And” between values parts separate entries of the source, which are not always exact repeats. Identical values can stand only once. The whole screen tested about 5,500 compounds, of which about 2,000 (36%) were called active. Not shown: some 18% with an inconclusive outcome. The list shows a part of the results. A number with no mark means an inactive call. Cut-off read from the data, not from the text of the source: active = normalized growth mostly below about 0.91 (no sharp cut-off); inconclusive = no clear call, values can overlap the other calls; inactive = mostly above about 0.92.
# Test: chemical genetic growth profiling, strain panel (AID 1159580);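 note: tested at 20 µM; growth read once vehicle control cultures reached saturation at 30 °C; 1 = growth at the plate median or of vehicle wells; lower values mean less growth of the strain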
# Details: S. cerevisiae deletion strains, growth OD
smiles,measurement,setting,value
COc1ccc2c(c1)OC1(O)COc3cc(OC)c(OC)cc3C1=C2 (stereo unspecified),normalized growth,"locus YAL013W, strain DEP1, active compounds read low",0.99
same,normalized growth,"locus YAL021C, strain ccr4, active compounds read low",1
same,normalized growth,"locus YAL026C, strain drs2, active compounds read low",0.97
same,normalized growth,"locus YAL030W, strain snc1, active compounds read low",0.973
same,normalized growth,"locus YBL061C, strain skt5, active compounds read low",0.968
same,normalized growth,"locus YBR009C, strain hhf1, active compounds read low",1
same,normalized growth,"locus YBR021W, strain FUR4, active compounds read low",1.01
same,normalized growth,"locus YBR023C, strain chs3, active compounds read low",0.979
same,normalized growth,"locus YBR171W, strain sec66, active compounds read low",0.965
same,normalized growth,"locus YBR229C, strain ROT2, active compounds read low",1.01
same,normalized growth,"locus YBR231C, strain swc5, active compounds read low",0.939
same,normalized growth,"locus YBR279W, strain paf1, active compounds read low",0.984
same,normalized growth,"locus YCL011C, strain gbp2, active compounds read low",0.983
same,normalized growth,"locus YCL016C, strain dcc1, active compounds read low",1.01
same,normalized growth,"locus YCL029C, strain bik1, active compounds read low",0.981
same,normalized growth,"locus YCL069W, strain vba3, active compounds read low",0.988
same,normalized growth,"locus YCR088W, strain abp1, active compounds read low",0.978
same,normalized growth,"locus YDL005C, strain med2, active compounds read low",0.978
same,normalized growth,"locus YDL035C, strain GPR1, active compounds read low",0.974
same,normalized growth,"locus YDL040C, strain nat1, active compounds read low",0.971
same,normalized growth,"locus YDL074C, strain BRE1, active compounds read low",0.992
same,normalized growth,"locus YDL101C, strain DUN1, active compounds read low",1.02
same,normalized growth,"locus YDL134C, strain PPH21, active compounds read low",1.01
same,normalized growth,"locus YDL185W, strain tfp1, active compounds read low",0.983
same,normalized growth,"locus YDL192W, strain arf1, active compounds read low",0.977
same,normalized growth,"locus YDR001C, strain nth1, active compounds read low",0.98
same,normalized growth,"locus YDR069C, strain doa4, active compounds read low",0.961
same,normalized growth,"locus YDR101C, strain arx1, active compounds read low",0.972
same,normalized growth,"locus YDR137W, strain rgp1, active compounds read low",0.934
same,normalized growth,"locus YDR150W, strain NUM1, active compounds read low",1.01
same,normalized growth,"locus YDR159W, strain sac3, active compounds read low",0.897
same,normalized growth,"locus YDR162C, strain NBP2, active compounds read low",1.01
same,normalized growth,"locus YDR195W, strain ref2",0.992
same,normalized growth,"locus YDR297W, strain sur2, active compounds read low",0.978
same,normalized growth,"locus YDR318W, strain mcm21, active compounds read low",0.949
same,normalized growth,"locus YDR334W, strain swr1, active compounds read low",0.982
same,normalized growth,"locus YDR335W, strain msn5, active compounds read low",0.996
same,normalized growth,"locus YDR388W, active compounds read low",0.981
same,normalized growth,"locus YDR392W, strain spt3, active compounds read low",0.734 (active)
same,normalized growth,"locus YDR502C, strain sam2, active compounds read low",0.985
same,normalized growth,"locus YEL003W, strain gim4, active compounds read low",0.962
same,normalized growth,"locus YEL037C, strain rad23, active compounds read low",0.99
same,normalized growth,"locus YEL061C, strain CIN8 (second series), active compounds read low",0.978
same,normalized growth,"locus YEL061C, strain CIN8, active compounds read low",1
same,normalized growth,"locus YER015W, strain faa2, active compounds read low",0.993
same,normalized growth,"locus YER016W, strain bim1, active compounds read low",0.971
same,normalized growth,"locus YER110C, active compounds read low",0.976
same,normalized growth,"locus YER111C, strain swi4, active compounds read low",0.97
same,normalized growth,"locus YER155C, strain BEM2 (second series), active compounds read low",0.904
same,normalized growth,"locus YER155C, strain BEM2, active compounds read low",1
same,normalized growth,"locus YER167W, strain BCK2, active compounds read low",0.963
same,normalized growth,"locus YFR010W, strain ubp6, active compounds read low",0.965
same,normalized growth,"locus YGL078C, strain dbp3, active compounds read low",1.01
same,normalized growth,"locus YGL086W, strain mad1, active compounds read low",0.97
same,normalized growth,"locus YGL167C, strain pmr1, active compounds read low",0.985
same,normalized growth,"locus YGL173C, strain kem1, active compounds read low",0.94
same,normalized growth,"locus YGL227W, strain vid30, active compounds read low",0.978
same,normalized growth,"locus YGL240W, strain doc1, active compounds read low",0.942
same,normalized growth,"locus YGL248W, strain PDE1, active compounds read low",1.01
same,normalized growth,"locus YGL253W, strain hxk2, active compounds read low",0.929
same,normalized growth,"locus YGR078C, strain PAC10, active compounds read low",0.985
same,normalized growth,"locus YGR135W, strain pre9, active compounds read low",0.985
same,normalized growth,"locus YGR229C, strain SMI1, active compounds read low",0.967
same,normalized growth,"locus YGR252W, strain gcn5, active compounds read low",0.873
same,normalized growth,"locus YHR013C, strain ard1, active compounds read low",0.977
same,normalized growth,"locus YHR027C, strain rpn1, active compounds read low",0.986
same,normalized growth,"locus YHR030C, strain SLT2, active compounds read low",0.996 and 0.931
same,normalized growth,"locus YHR079C, strain IRE1 (second series), active compounds read low",0.972
same,normalized growth,"locus YHR079C, strain IRE1, active compounds read low",0.925
same,normalized growth,"locus YHR094C, strain hxt1, active compounds read low",0.989
same,normalized growth,"locus YHR129C, strain ARP1, active compounds read low",1.01
same,normalized growth,"locus YHR142W, strain chs7, active compounds read low",0.926
same,normalized growth,"locus YHR200W, strain rpn10, active compounds read low",0.972
same,normalized growth,"locus YIL066C, strain RNR3, active compounds read low",0.986
same,normalized growth,"locus YIL073C, strain SPO22, active compounds read low",0.895
same,normalized growth,"locus YIL125W, strain kgd1, active compounds read low",0.997
same,normalized growth,"locus YIR030C, strain dcg1, active compounds read low",0.987
same,normalized growth,"locus YJL092W, strain hpr5, active compounds read low",0.979
same,normalized growth,"locus YJL095W, strain BCK1 (second series), active compounds read low",0.98
same,normalized growth,"locus YJL095W, strain BCK1, active compounds read low",0.965 and 0.92
same,normalized growth,"locus YJL115W, strain asf1, active compounds read low",0.983
same,normalized growth,"locus YJL129C, strain trk1, active compounds read low",0.979
same,normalized growth,"locus YJL134W, strain LCB3, active compounds read low",1
same,normalized growth,"locus YJL154C, strain vps35, active compounds read low",0.977
same,normalized growth,"locus YJL164C, strain tpk1, active compounds read low",0.983
same,normalized growth,"locus YJL166W, strain qcr8, active compounds read low",0.948
same,normalized growth,"locus YJL168C, strain set2, active compounds read low",0.989
same,normalized growth,"locus YJL187C, strain SWE1 (second series), active compounds read low",1.01
same,normalized growth,"locus YJL187C, strain SWE1, active compounds read low",0.999
same,normalized growth,"locus YJR043C, strain POL32, active compounds read low",0.97
same,normalized growth,"locus YJR066W, strain TOR1, active compounds read low",0.9
